Measured values reported in the supplement of paper PMC11219838.
A number with no mark means an inactive call.

Columns and labels:
Settings in all cases: 60 µM; 5 days; temperature: 20 °C
Meloidogyne hapla J2 = assay: proportion of mobile M. hapla J2 relative to DMSO control (fraction of DMSO control); higher = more viable, less nematicidal, active = 0.7 or less
Summary of the method: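 About 25 M. hapla J2 were added per 96-well well in distilled water, and compound was pinned to 60 µM final (0.6% v/v DMSO). Sealed plates were shaken at 200 rpm for 5 days at 20 °C, then 2 µL 1 M NaOH was added before microscopic mobility scoring. Mobility was divided by the mean of eight DMSO wells on the same plate, and two biological replicates were averaged.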

[1] = system: Caenorhabditis elegans dauer (daf-2(e1370)); assay: proportion of mobile C. elegans dauer larvae relative to DMSO control (fraction of DMSO control); higher = more viable, less nematicidal, active = 0.63 or less; extreme values may be limits of the assay
Summary of the method: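 The proportion of mobile worms, relative to DMSO wells, was scored by dissection microscope and averaged over two biological replicates. Worms were C. elegans dauers, about 20 per well in liquid NGM in 96-well plates, generated from synchronized larvae on MYOB plates with E. coli OP50 at 25 °C for 48 h. They were treated with compound pinned to 60 µM final (0.6% v/v DMSO) and kept in sealed plates shaken at 200 rpm for 5 days at 20 °C.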

Ditylenchus dipsaci = assay: proportion of mobile D. dipsaci (mixed stage) relative to DMSO control (fraction of DMSO control); higher = more viable, less nematicidal, active = 0.86 or less; extreme values may be limits of the assay
Summary of the method: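 D. dipsaci were grown on pea plants in Gamborg B-5 agar and extracted through a filter funnel into water, and about 20 worms were added per 96-well well in distilled water. Compound was pinned to 60 µM final (0.6% v/v DMSO), and sealed plates were shaken at 200 rpm for 5 days at 20 °C. After 2 µL 1 M NaOH was added, mobile worms were scored microscopically. Mobility was expressed relative to DMSO controls and averaged over two biological replicates.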

Row | SMILES | proportion of mobile M. hapla J2 (Meloidogyne hapla J2) | proportion of mobile C. elegans dauer larvae [1] | proportion of mobile D. dipsaci (Ditylenchus dipsaci)
1 | Cc1csc(NC(=O)CSc2nnc(-c3cccc(Cl)c3)o2)n1 | 1.05 | 1 | 1
2 | Cc1ccc(-c2nc(-c3cccnc3)no2)cc1Cl | 1.02 | 1 | 1
3 | CC(C)(C)c1ccc(OCc2nc(-c3ccccc3)no2)cc1 | 0.987 | 1 | 1
4 | CC(Oc1ccccc1)c1nc(-c2ccccn2)no1 (configuration not stated) | 0.937 | 1 | 1
5 | COc1cccc(NC(=O)c2ccccc2-c2nc(-c3ccccc3Cl)no2)c1 | 0.918 | 1 | 1
6 | CCOc1nc(-c2ccc(C)cc2)ccc1-c1noc(CC)n1 | 0.667 (active) | 1 | 1
7 | CCn1cc(C(=O)CSc2nnc(-c3ccccc3)o2)c2ccccc21 | 0.987 | 1 | 1
8 | CCOC(=O)c1c(NC(=O)CSc2nnc(-c3ccccc3OCC)o2)sc(C(C)=O)c1C | 0.918 | 1 | 1
9 | c1csc(-c2nnc(-c3cccs3)o2)c1 | 0.754 | 0.786 | 0.769 (active)
10 | Cc1ccc(OCc2nc(-c3ccccc3)no2)cc1C | 1.1 | 1 | 1
11 | Clc1ccc(-c2nc(-c3ccncc3)no2)c(Cl)c1 | 0.942 | 1 | 1
12 | COc1ccc(-c2nnc(SCC(=O)c3ccccc3)o2)cc1 | 0.767 | 1 | 1
13 | Brc1ccccc1-c1nc(-c2ccncc2)no1 | 0.995 | 0.274 (active) | 1
14 | Cc1ccc(-c2noc(-c3ccc(C)cc3C)n2)cc1 | 0.869 | 1 | 1
15 | Cc1ccc(-c2nnc(SCc3ccc(Br)cc3)o2)cc1 | 0.923 | 1 | 1
16 | Cc1ccccc1-c1nc(-c2ccccc2Cl)no1 | 0.985 | 1 | 1
17 | FC(F)(F)c1cccc(-c2noc(-c3ccccc3Cl)n2)c1 | 1.04 | 1 | 1
18 | Cc1ccc(-c2nc(-c3ccncc3)no2)c(Cl)c1 | 0.979 | 1 | 1
19 | Cc1ccc(OC(C)c2nc(-c3ccncc3)no2)cc1C (configuration not stated) | 0.995 | 1 | 1
20 | Cc1ccc(OC(C)c2nc(-c3ccc4c(c3)OCO4)no2)cc1C (configuration not stated) | 0.943 | 1 | 1
21 | CCOc1nc(-c2ccccc2)ccc1-c1noc(-c2cccc(C)c2)n1 | 0.805 | 1 | 1
22 | Clc1ccc(OCc2nc(-c3ccccn3)no2)c(Br)c1 | 1.04 | 1 | 1
23 | COc1ccccc1-c1noc(-c2ccccc2F)n1 | 0.91 | 1 | 1
24 | COc1cccc(-c2noc(COc3ccccc3Cl)n2)c1 | 0.998 | 1 | 1
